# A selection: hits, their analogues and other compounds. The true share with any hit is near 11%.
# USP28 block: blocks human USP28 ubiquitin-rhodamine cleavage; Q96RU2; purified USP28, Ub-rhodamine cleavage fluorescence, 30 min; inhibition, % at 25 µM; actives 3% (n = 47,000)
# Target sequence (Q96RU2 whole entry, looked up): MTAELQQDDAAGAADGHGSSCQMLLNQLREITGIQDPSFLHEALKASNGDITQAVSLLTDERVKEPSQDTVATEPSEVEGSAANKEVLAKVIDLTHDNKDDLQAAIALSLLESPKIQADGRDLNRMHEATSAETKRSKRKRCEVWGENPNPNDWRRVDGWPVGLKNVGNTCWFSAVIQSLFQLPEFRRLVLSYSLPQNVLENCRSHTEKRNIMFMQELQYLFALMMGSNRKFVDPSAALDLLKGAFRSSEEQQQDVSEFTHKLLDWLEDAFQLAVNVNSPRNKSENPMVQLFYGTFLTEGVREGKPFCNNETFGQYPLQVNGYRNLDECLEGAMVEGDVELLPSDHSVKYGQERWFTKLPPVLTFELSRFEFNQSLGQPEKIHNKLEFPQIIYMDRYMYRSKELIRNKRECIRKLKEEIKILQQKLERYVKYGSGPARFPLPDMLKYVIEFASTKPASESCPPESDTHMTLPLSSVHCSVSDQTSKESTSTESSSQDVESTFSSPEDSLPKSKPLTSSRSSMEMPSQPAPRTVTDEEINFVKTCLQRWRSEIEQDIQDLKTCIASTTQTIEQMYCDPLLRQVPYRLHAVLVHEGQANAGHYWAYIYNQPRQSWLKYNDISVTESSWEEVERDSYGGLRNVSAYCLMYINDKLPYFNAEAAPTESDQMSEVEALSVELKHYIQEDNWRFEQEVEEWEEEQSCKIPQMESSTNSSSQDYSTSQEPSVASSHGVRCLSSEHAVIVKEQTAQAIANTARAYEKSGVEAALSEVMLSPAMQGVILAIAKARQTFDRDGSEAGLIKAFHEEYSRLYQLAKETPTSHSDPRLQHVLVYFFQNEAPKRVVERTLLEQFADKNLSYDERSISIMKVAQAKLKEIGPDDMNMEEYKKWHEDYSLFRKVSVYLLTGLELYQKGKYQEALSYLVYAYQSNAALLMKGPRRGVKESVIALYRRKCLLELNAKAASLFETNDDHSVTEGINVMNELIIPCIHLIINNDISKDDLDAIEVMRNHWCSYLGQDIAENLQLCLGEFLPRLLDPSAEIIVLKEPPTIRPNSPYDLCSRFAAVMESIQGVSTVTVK
# USP30 inh: blocks human USP30 ubiquitin-rhodamine cleavage. inhibition, % at 25 µM. AID 1645860. Q70CQ3. purified USP30, Ub-rhodamine cleavage fluorescence. actives 5.3% (n = 47,000)
# USP17 block: blocks human USP17 ubiquitin-rhodamine cleavage; purified USP17, Ub-rhodamine cleavage fluorescence, 3 h; inhibition, % at 50 µM; actives 6.5% (n = 47,000); AID 1645855
# OTUD3 inh: inhibitors of human OTUD3 deubiquitinase. Q5T2D3. purified OTUD3, Ub-rhodamine fluorescence, 2 h. inhibition, % at 25 µM. actives 0.7% (n = 47,000). AID 1645858
# Starred values were filed as active, the others as inactive; . = no result given. Rule as the data show it: active = inhibition above about 30%; inactive = the rest.
SMILES,USP28 block,USP30 inh,USP17 block,OTUD3 inh
O=C1COc2ccc(Br)cc2CN1Cc1ccccc1F,39.9*,27.0,19.9,19.4
CCC(=O)Nc1cccnc1-c1ccc(C(=O)NCc2ccc(F)cc2)cc1,-4.5,-9.9,-8.9,-3.3
Cc1ccc(Cn2c(=O)n(CCC(=O)NCCc3ccccc3)c(=O)c3ccccc32)cc1,29.8,63.1*,46.4*,24.6
O=C(CCc1ccccc1)Nc1nnc(-c2ccc(Br)cc2)s1,3.0,21.7,.,27.4
Cc1ccc2ncc(NC(=O)c3ccccc3C)c(=O)n2c1,-6.7,1.6,-13.8,0.3
O[C@H]1[C@H](NCc2ccc(F)cc2)[C@@H](c2ccccc2)C[C@H]1O,-12.8,-9.2,-25.7,-9.1
Cc1ccc2c(c1)OCC(=O)N2Cc1nc(-c2cccc(F)c2)no1,26.1,35.1*,13.0,26.8
COc1cc(NC(=O)COC(=O)Cn2cnc3ccccc32)cc(OC)c1,51.1*,0.9,-3.0,-2.5
COc1ccc(C(=O)N2CCC[C@@H](Cn3nnc(-c4ccncc4)n3)C2)cc1,-2.4,10.7,10.0,2.2
CC1CCc2sc(NC(=O)c3ccccc3Oc3ccccc3)c(C(N)=O)c2C1 (centres undefined),5.5,21.1,82.8*,11.1
Cc1nnc(NC(=O)C(=O)c2cc(C)n(-c3ccc(Cl)cc3)c2C)s1,25.0,-42.2,42.8*,7.0
O=C(C(c1ccccc1)c1ccccc1)N1CCC(c2nc3c(nnn3Cc3c(F)cccc3Cl)c(=O)[nH]2)CC1,37.6*,44.2*,51.4*,16.3
CC1=CC(=O)C(C2=C(O)C(=O)C(C)=CC2=O)=C(O)C1=O,45.7*,20.5,93.5*,35.7*
Cc1nn(-c2ccccc2)c2c1[C@@H](c1ccc3c(c1)OCCO3)[C@H](NC(=O)c1ccccc1)C(=O)N2,-9.8,-23.6,-2.2,-6.6
O=C(N1CCCC1)C1(n2cccc2)CCCCC1,5.3,-44.7,-20.9,1.5
O=C(c1ccc(N2CCc3ccccc32)s1)N1CCC(N2CCCCC2)CC1,34.6*,0.6,46.5*,8.3
COc1ccc(CCNC(=O)COc2cc(C)c3ccc(OC)cc3n2)cc1,-5.4,-31.2,45.6*,-7.5
COc1ccc(-c2nonc2NC(=O)Cc2ccccc2)cc1,-25.6,19.5,10.6,4.3
O=C1CC(c2ccc(F)cc2)Cc2nc(N3CCc4ccccc4C3)ncc21 (centres undefined),1.6,14.7,11.3,1.8
COc1cc2[nH]c(=O)n(Cc3ccc(C(=O)NCc4ccco4)cc3)c(=O)c2cc1OC,0.2,11.5,-0.2,12.8
CC1=C(C(=O)NCc2ccccc2)C(c2ccc(C)cc2)n2ncnc2N1 (centres undefined),8.8,34.0*,10.6,11.2
O=C1COC2(CCNCC2)CN1Cc1cccc(F)c1,-14.1,-11.6,-4.6,-5.6
Cc1ccc(-c2nc(-c3ccc(=O)[nH]c3)no2)cc1F,-30.4,-54.0,-6.5,-19.3
COC(=O)c1ccc2c(=O)n(CCCCCC(=O)NCCc3ccccc3Cl)c(=O)[nH]c2c1,-14.9,-2.2,0.1,-2.2
Cc1sc2ncn(CC(=O)Nc3ccccc3)c(=O)c2c1C,22.6,-133.3,39.4*,6.8
SMILES,USP28 block,USP30 inh,USP17 block,OTUD3 inh
COc1cc(OC)cc(C(=O)Nc2ccc3oc(-c4ccc5ccccc5c4)nc3c2)c1,0.3,-19.1,33.1*,14.5
CSc1ccccc1C(=O)Nc1sc2c(c1C(N)=O)CCC(C)C2 (centres undefined),12.4,-1.2,80.0*,-9.5
COc1ccc(CCNC(=O)c2noc3c2CCc2sccc2-3)cc1OC,75.5*,-1.0,52.1*,-6.7
COc1ccccc1CNC(=O)CCc1cn(Cc2ccc(Cl)cc2)c2ccccc12,9.2,-0.2,32.2*,12.0
O=C(c1cccnc1)N1CCC2(CC1)CC1(CO2)Nc2ccccc2-n2cccc21 (centres undefined),0.3,-10.0,71.2*,-12.3
O=C(c1ccco1)N1CCC2(CC1)CC1(CO2)Nc2ccccc2-n2cccc21 (centres undefined),18.5,-26.4,80.5*,-1.2
Cc1ccc(-n2nc(C)c3c2NC(=O)[C@@H](NC(=O)c2ccccc2)[C@@H]3c2ccc(F)cc2)cc1,47.7*,-5.5,5.2,-8.5
CC(OC(=O)c1ccc2ncsc2c1)C(=O)Nc1ccc2c(c1)OCO2 (centres undefined),-3.5,3.6,0.0,-0.1
Cn1nc(CN2CCCCC2)c2c1CN(C(=O)c1ccc(F)c(F)c1)C2,-4.2,-2.4,-11.8,-3.8
CC(=O)c1ccc(NC(=O)Cn2nc(-c3ccccc3)cc(NC(=O)C(C)C)c2=O)cc1,-8.3,-31.6,-21.1,-11.9
O=C(O)c1ccccc1C(=O)N(Cc1ccc2c(c1)CCO2)C1CC1,-5.1,-2.2,-5.2,-3.6

# Screening results as filed in PubChem.
